Data from PubChem BioAssay (NCI).
About 79,000 compounds went through this panel and 15% of them were active in at least one assay; those are over-represented in the sample as a whole. Active and inactive are the calls of the source. Cut-off read from the data, not from the text of the source: active = growth inhibition above about 70%; inactive = the rest.

What was measured:
[1] = NCI Yeast Anticancer Drug Screen. Data for the rad52 strain (AID 147);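 note: 0% = growth of vehicle-treated control cultures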; conditions: S. cerevisiae rad52 mutant growth inhibition, hits give high values
Summary of the method: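 Genetically altered yeast (DNA damage repair defect) treated with compound; inhibition calculated relative to vehicle.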

[2] = NCI Yeast Anticancer Drug Screen. Data for the wt1 strain (AID 149);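 note: 0% = growth of vehicle-treated wt1 cultures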; conditions: S. cerevisiae wt1 strain (SPY 50644) growth inhibition, hits give high values
Summary of the method: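 Measured: growth of wt1 yeast under compound versus vehicle treatment, reported as inhibition.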

[3] = NCI Yeast Anticancer Drug Screen. Data for the rad50EPP+ strain (AID 151);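 note: 0% = growth of vehicle-treated control cultures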; conditions: S. cerevisiae rad50 mutant strain, hits give high values
Summary of the method: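 Strain rad50EPP+; compound exposure; % growth inhibition vs vehicle.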

[4] = NCI Yeast Anticancer Drug Screen. Data for the mgt1 strain (AID 153); conditions: S. cerevisiae mgt1 mutant growth inhibition, hits give high values
Summary of the method: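 Read-out: yeast growth inhibition vs vehicle control. Strain mgt1, drawn from a panel altered in DNA damage repair or cell cycle control.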

[5] = NCI Yeast Anticancer Drug Screen. Data for the rad50 strain (AID 155);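 note: 0% = growth of vehicle-only cultures of the same strain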; conditions: S. cerevisiae rad50 strain growth inhibition, hits give high values
Summary of the method: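 Growth of the mutant yeast was measured after compound exposure and referenced to vehicle-treated cultures.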

[6] = NCI Yeast Anticancer Drug Screen. Data for the mec2-1 strain (AID 157); conditions: S. cerevisiae mec2-1 strain, hits give high values
Summary of the method: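 Cells of the genetically defined mec2-1 yeast strain are incubated with test compound. Inhibition of growth is calculated against vehicle-treated controls.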

[7] = NCI Yeast Anticancer Drug Screen. Data for the rad14 strain (AID 159);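 note: 0% = growth of vehicle-treated control cultures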; conditions: S. cerevisiae rad14 strain growth inhibition, hits give high values
Summary of the method: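 Here, inhibition of yeast growth was measured after compound exposure, using a strain with a genetic defect in DNA damage repair and vehicle-treated cultures as the reference.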

[8] = NCI Yeast Anticancer Drug Screen. Data for the sgs1 mgt1 strain (AID 161);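 note: 0% = growth of cultures given vehicle only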; conditions: S. cerevisiae sgs1 mgt1 strain, hits give high values
Summary of the method: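 Read-out: growth inhibition vs vehicle controls. Cells: mutant yeast strain deficient in DNA damage repair.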

[9] = NCI Yeast Anticancer Drug Screen. Data for the CLN2oe strain (AID 163);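 note: 0% = growth of vehicle-only control cultures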; conditions: S. cerevisiae CLN2oe strain, hits give high values
Summary of the method: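 Strain altered in cell-cycle control, incubated with compound; growth compared to solvent-treated controls.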

[10] = NCI Yeast Anticancer Drug Screen. Data for the cln2 rad14 strain (AID 165);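 note: 0% = growth equal to vehicle treated cultures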; conditions: S. cerevisiae cln2 rad14 strain, hits give high values
Summary of the method: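 The screen exposed genetically defined yeast (cln2 rad14) to test compounds and scored growth inhibition relative to vehicle-treated controls.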

[11] = NCI Yeast Anticancer Drug Screen. Data for the wt2 strain (AID 169);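 note: 0% = growth of vehicle-treated yeast cultures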; conditions: S. cerevisiae wt2 strain growth inhibition, hits give high values
Summary of the method: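 Steps: yeast strain treated with compound; growth recorded; inhibition calculated relative to cultures given vehicle alone.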

[12] = NCI Yeast Anticancer Drug Screen. Data for the mlh1 strain (AID 171);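 note: 0% = growth of vehicle-treated control cultures of the same strain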; conditions: S. cerevisiae mlh1 strain growth inhibition, hits give high values
Summary of the method: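 Yeast screen: mutant strain plus compound, growth scored against vehicle control wells.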

[13] = NCI Yeast Anticancer Drug Screen. Data for the sgs1 strain (AID 173);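 note: 0% = growth of vehicle-only control cultures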; conditions: S. cerevisiae sgs1 mutant, hits give high values
Summary of the method: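 Inhibition of yeast growth served as the measure. The mutant strain was treated with each compound, and growth was normalised to cultures receiving vehicle alone.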

[14] = NCI Yeast Anticancer Drug Screen. Data for the mlh1 rad18 strain (AID 175); conditions: S. cerevisiae mlh1 rad18 strain growth inhibition, hits give high values
Summary of the method: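 Compound-treated yeast growth, normalised to vehicle controls. Strain bears defined DNA repair mutations.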

[15] = NCI Yeast Anticancer Drug Screen. Data for the rad18 strain (AID 177); conditions: S. cerevisiae rad18 mutant growth inhibition, hits give high values
Summary of the method: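 Inhibition values reflect reduced yeast growth compared with vehicle-treated controls, using a strain engineered with a DNA damage repair defect.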

[16] = at 5.0 µM (retest, dose inferred, filed as 0.5)
[17] = at 50.0 µM (retest, dose inferred, filed as 5.0)

Measured: growth inhibition

c1ccc([P+](CCN2Cc3ccccc3C2)(c2ccccc2)c2ccccc2)cc1
inactive: [1]; at 1.2 µM 29% | [1]; at 3.7 µM 54% | [1]; at 11.0 µM 39% | [1]; at 33.0 µM 64% | [2]; at 1.2 µM -7% | [2]; at 3.7 µM 31% | [2]; at 11.0 µM 26% | [2]; at 33.0 µM 38% | [3]; at 1.2 µM -21% | [3]; at 3.7 µM -15% | [3]; at 11.0 µM -10% | [3]; at 33.0 µM -8% | [3]; at 100.0 µM 6% | [4]; at 1.2 µM -19% | [4]; at 3.7 µM 2% | [4]; at 11.0 µM 28% | [4]; at 33.0 µM 48% | [5]; at 1.2 µM 30% | [5]; at 3.7 µM 64% | [5]; [16] 64% | [5]; at 11.0 µM 61% | [5]; at 33.0 µM 61% | [5]; [17] 69% | [6]; at 1.2 µM -15% | [6]; at 3.7 µM 39% | [6]; [16] 49% | [6]; at 11.0 µM 36% | [6]; at 33.0 µM 67% | [7]; at 1.2 µM -22% | [7]; at 3.7 µM 13% | [7]; at 11.0 µM 21% | [7]; at 33.0 µM 53% | [8]; [16] 22% | [9]; at 1.2 µM 19% | [9]; at 3.7 µM 11% | [9]; at 11.0 µM 29% | [9]; at 33.0 µM 50% | [10]; [16] 23% | [10]; [17] 25% | [11]; at 1.2 µM -45% | [11]; at 3.7 µM -19% | [11]; at 11.0 µM 11% | [11]; at 33.0 µM 31% | [12]; at 1.2 µM -39% | [12]; at 3.7 µM 18% | [12]; at 11.0 µM 32% | [12]; at 33.0 µM 60% | [13]; at 1.2 µM 13% | [13]; at 3.7 µM 35% | [13]; at 11.0 µM 53% | [13]; at 33.0 µM 67% | [15]; at 1.2 µM 49% | [15]; at 11.0 µM 58%
active: [1]; at 100.0 µM 95% | [2]; at 100.0 µM 95% | [4]; at 100.0 µM 95% | [5]; at 50.0 µM 72.1% | [5]; at 100.0 µM 95% | [6]; [17] 81% | [6]; at 50.0 µM 78.9% | [6]; at 100.0 µM 95% | [7]; at 100.0 µM 70% | [8]; [17] 97% | [8]; at 50.0 µM 82% | [9]; at 100.0 µM 93% | [10]; at 50.0 µM 76% | [11]; at 100.0 µM 93% | [12]; at 100.0 µM 95% | [13]; at 100.0 µM 96% | [14]; [16] 71% | [14]; [17] 87% | [14]; at 50.0 µM 88.8% | [15]; at 3.7 µM 71% | [15]; at 33.0 µM 74% | [15]; at 100.0 µM 96%
